Screens deposited in PubChem BioAssay by National Center for Advancing Translational Sciences (NCATS).
The list is not random: actives were taken first. Their share in the collection is about 8.1%.
RORg inh: blocks mouse ROR gamma transcriptional activity. Potency, µM (titrated, usually from 53.6 µM), without a hit: at the top dose activity change, negative = inhibition, hits mostly inhibitors. Drosophila S2 Gal4-RORgamma UAS-luciferase reporter, 20 h. 5.4% of 310,000 active. AID 2551. P51450; also: % is scaled to controls: 0 for no effect and ±100 for the full control effect; nearly all actives have a fitted effect of over 60% in size
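Schneider cells (Drosophila), stable Gal4 DBD–ROR gamma + UAS-luc; 1 hr cmpd preincubation; Cu2+ induction 700 uM final; 20 hr ambient; luminescence.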
PINK1 expr mod: changes PINK1 expression; PINK1 immunofluorescence, high-content cytometry, 24 h; 0.2% of 410,000 active; Potency, µM (titrated, usually from 76.6 µM), for the others: top-dose activation (PINK1 increase), most hits filed as activators; AID 624263; active = well fitted activation curve with a large enough effect; inconclusive = small, poorly fitted or top-dose-only effect; cell line not stated here; also: % of control where 0% means no effect; nearly all actives have a fitted effect of over 65% in size
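Compound titrations (5 concentrations, 24 h) on a stable cell line; DMSO and CCCP controls. Endpoint: fixed-cell PINK1 immunofluorescence with mitochondrial, cell and nuclear markers, scanned by microplate cytometer.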
Sfp inh: inhibitors of Bacillus subtilis Sfp phosphopantetheinyl transferase | Potency, µM, for the others: largest response in the series, negative = inhibition, most hits filed as inhibitors | Q9F4F7 | AID 1490 | 3.5% of 310,000 active | Biochemical Sfp PPTase activity, qHTS;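 also: the enzyme is Sfp with the accession as filed and its product quenches rhodamine fluorescence; 0% = enzyme reaction without inhibitor and -100% = no enzyme wells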
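Step 1, compound plus 15 nM Sfp-PPTase, 15 min, room temperature. Step 2, add rhodamine-CoA (5 uM) and BHQ-2-YbbR (12.5 uM). Step 3, read 525/598 nm fluorescence at 0 and 30 min.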
Gal4-VP16 FLuc: Gal4-VP16 reporter inhibition counter-screen | Drosophila S2 Gal4-VP16 UAS-luciferase, luminescence, 20 h | Potency, µM (highest dose often 53.6 µM), for inactives: top-dose activity, negative = inhibition, actives largely listed as inhibitors | 3.5% of 310,000 active | AID 2546;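 also: Gal4-VP16 expression switched on by copper sulfate through the metallothionein promoter; % is scaled to controls: 0 for no effect and ±100 for the full control effect; nearly all actives have a fitted effect of over 50% in size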
Epigenetic reg: regulators of epigenetic silencing causing reporter derepression in mouse cells. murine LDR cells, GFP reporter derepression, 30 h. Potency, µM (doses to about 53.9 µM), for inactives: at the top dose GFP activation, most hits filed as activators. 0.2% of 280,000 active. AID 1865; also: % of control where 0% means no effect; nearly all actives have a fitted effect of over 60% in size
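Reporter derepression read as number of fluorescent GFP-positive objects, 20-120 um in size, counted by laser-scanning cytometer. Mouse LDR line with an epigenetically silenced CMV-GFP locus; compound incubation 30 h, 37 C.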
ClpP mod: qHTS Assay for Activators of ClpP | ATP-dependent Clp protease proteolytic subunit (Bacillus subtilis (strain 168)), P80244 | purified B. subtilis ClpP, FRET peptide cleavage, 20 min | Potency, µM (highest dose often 57.5 µM), for the others: top-dose activity change, negative = active | 1.9% of 340,000 active | AID 651965, 2013; active = well fitted falling curve with a large enough effect; inconclusive = small, poorly fitted or top-dose-only effect; inactive = no such curve, though single readings can be large or run the other way; also: the source files actives as falling curves though it sought activators and does not explain the sign; nearly all actives have a fitted effect of over 65% in size
Target sequence (P80244 whole entry, looked up): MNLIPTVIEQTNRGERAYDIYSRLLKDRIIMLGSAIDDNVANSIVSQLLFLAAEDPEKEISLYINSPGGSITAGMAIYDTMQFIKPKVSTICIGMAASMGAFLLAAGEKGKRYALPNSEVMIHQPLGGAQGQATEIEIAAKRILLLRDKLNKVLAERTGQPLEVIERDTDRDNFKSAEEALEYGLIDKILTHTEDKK
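Buffer: 100 mM Tris/HCl pH8, 100 mM KCl, 0.05% low protease BSA, 2.5% glycerol, 0.01% Tween-20. ClpP 10 microg/mL final; 20 min RT; delta FRET normalized to ADEP and DMSO controls.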
* hit, by the source's call; ? = inconclusive; / = no result shown; [ ] = another dose, or the depositor's remark. Unless noted, calls follow the shape of the dose curve; as a rule, active = well fitted curve in the direction sought with a large enough effect; inconclusive = small, poorly fitted or top-dose-only effect, or another doubt; inactive = no such curve, though single readings can be large; an effect the other way counts as inactive or inconclusive. Potency is read from the fitted curve at half-maximal effect.

SMILES | RORg inh | PINK1 expr mod | Sfp inh | Gal4-VP16 FLuc | Epigenetic reg | ClpP mod
C/C(=N\Nc1ncc(Cl)cc1Cl)c1ccc(OC(F)F)cc1 | 11.2µM* | 2.7% | 56.2µM* | ? | -1.1% | -0.3%
CCCCn1c(=O)[nH]c(=O)c2c1nc(-c1ccc3ccccc3c1)n2CC | -1.1% | 9.1% | 9.0% | 3.7% | -1.8% | /
CC(C)COc1ccc(C(=O)N(Cc2ccc(N(C)C)cc2)Cc2ccco2)cc1 | / | 3.0% | / | / | -1.0% | -10.9%
COc1ccccc1CN(Cc1ccco1)c1cnc(S(C)(=O)=O)nc1C(=O)Nc1ccccc1Cl | / | -1.5% | / | / | -3.2% | -19.2%
COc1cc(/C=N/c2oc(-c3ccccc3)cc2C#N)ccc1O | -7.4% | -1.8% | -8.9% | 12.0% | 0.7% | 3.55µM*
Cc1cc(C)nc(SCC(=O)Nc2ccc(S(=O)(=O)Nc3ncccn3)cc2)n1 | 1.4% | -1.8% | 12.6µM* | ? | -2.2% | /
CS(=O)(=O)c1ccccc1-c1nc(-c2cc(C(F)(F)F)cc(C(F)(F)F)c2)no1 | -7.8% | 2.7% | 44.7µM* | -3.2% | -2.2% | -0.7%
O=C(NC1CCCC1)c1cn(C2CCN(Cc3cccc4cccnc34)CC2)nn1 | / | -0.7% | / | / | / | /
CSCc1nnc(NC(=O)c2ccc(S(=O)(=O)N(CC(C)C)CC(C)C)cc2)o1 | 0.282µM* | / | 25.7% | 0.631µM* | -2.2% | /
Cn1c(=O)c(=O)n(C)c2cc(N3CCOCC3)c(NS(=O)(=O)c3ccc([N+](=O)[O-])cc3)cc21 | -23.2% | 2.5% | 50.1µM* | 6.1% | / | ?
O=[N+]([O-])c1ccc(OCc2n[nH]c(=S)n2-c2ccccc2)cc1 | 0.316µM* | -0.4% | -7.2% | ? | / | -0.7%
O=C(Nc1ccc(C(=O)O)cc1)/C(=C\c1ccco1)NC(=O)c1ccccc1 | -8.1% | 1.0% | 20µM* | -9.0% | 0.0% | /
COc1ccc(-n2c(CNC(=O)COc3ccc(Cl)cc3)n[nH]c2=S)cc1 | -40.9% | 0.2% | 8.3% | 16.3% | -1.4% | /
CC(NC(=O)C(Cc1ccccc1)NC(=O)c1ccccc1)C(=O)O (centres undefined) | 0.8% | 4.9%[38.3 µM] | 16.5% | -4.8% | -1.0% | -1.1%
COc1ccc(Nc2cc(C)nc(NCc3ccccc3)n2)cc1 | 38.1% | 9.1% | 31.6µM* | -12.0% | 0.0% | /
O=C(N/N=C/c1cccs1)c1ccc2nc[nH]c2c1 | 13.2% | 0.6% | -5.3% | -4.0% | -0.4% | -2.3%
Cc1cccc(C)c1NC(=O)c1nc(SC(C)C)ncc1Cl | / | 3.7% | / | / | -0.4% | 1.2%
Cn1c2ccc(F)cc2c2ncn(CCN3CCOCC3)c(=O)c21 | -2.3% | 0.4% | 13.1% | -1.9% | -1.1% | ?
COc1cc(OC)cc(C(=O)NC(=S)N2CCCCCC2)c1 | 0.501µM* | 2.9% | 8.4% | 1.12µM* | 0.9% | /
Cc1cccc(C(=O)NNC(=O)C23CC4CC(CC(C4)C2)C3)c1O | 6.31µM* | 1.1% | 5.1% | ? | / | -0.7%
Nc1nnc(SCC(=O)c2ccccc2)s1 | -3.0% | 3.2% | 12.6% | -13.8% | -2.9% | -0.2%
Cc1csc(=N)n1-c1ccc(Cl)cc1 | ? | 7.7%[38.3 µM] | ? | 11.2µM* | 0.0% | -1.3%
COc1ccc2nc(N3C(=O)CC(C(C)c4ccccc4)C3=O)sc2c1 (centres undefined) | ? | 0.9% | 9.4% | ? | -0.9% | 28.2µM*
CCOC(=O)c1c(-c2ccc(C)o2)csc1NC(=O)CN1CCC(C(N)=O)CC1 | 14.7% | 0.0% | 31.6µM* | -9.4% | -3.5% | /
CC(=O)Nc1ccc(-c2sc(Nc3cccc4ccccc34)n[n+]2-c2ccccc2)cc1 | -2.1% | 1.8% | -23.8% | -1.6% | / | 1.9%
Oc1cc(-c2nc3ccccc3s2)cc2c1OCCN(Cc1cccn1-c1ccc(Cl)cn1)C2 | / | 0.6% | / | / | / | /
CC(C)Oc1cccc(C(=O)NC(=S)Nc2ccc(Cl)c(C(=O)O)c2)c1 | -24.3% | -0.6% | -16.5% | ? | -0.4% | 6.3%
COc1ccc2nc(-c3ccccc3)cc(C(=O)OCC(=O)NC3CC3)c2c1 | / | ? | / | / | / | 10µM*
